The results in this text go back to PubChem BioAssay (EPA / NIEHS).

The nature of assay [1]: ATG_CRE_CIS: Attagene CIS-FACTORIAL HepG2 Assay for human cAMP Responsive Element (CRE) binding protein 3 (AID 2282926). Conditions: HepG2 CRE cis-reporter, Attagene multiplexed mRNA; actives raise or lower the signal. The essentials: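 Assay format: transient reporter transfection of HepG2, 24 h treatment, total RNA isolation with DNase I step. Reporter abundance read by fluorescence after PCR and capillary separation; DMSO-normalised gain or loss fitting.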

The target in assay [2] is CCAAT/enhancer-binding protein beta (Homo sapiens) (UniProt P17676). As to the kind of experiment: ATG_C_EBP_CIS: Attagene CIS-FACTORIAL HepG2 Assay for human CCAAT/Enhancer Binding Protein (C/EBP) beta (AID 2282927). Conditions: HepG2 Attagene cis-factorial transcription factor reporter; actives raise or lower the signal. The essentials:
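RT-PCR/capillary electrophoresis fluorescence of reporter mRNA, 24 h post-dose, in HepG2 cells carrying transfected cis-promoter reporter units. Bidirectional curve fitting against DMSO baseline captures gain or loss of signal.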

Assay [3] in a line: ATG_CMV_CIS: Attagene CIS-FACTORIAL HepG2 Assay for human CMV (Internal Marker) (AID 2282928).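 Also: endpoint acts as a background internal control marker rather than a target.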 Conditions: HepG2 CMV promoter reporter, transcription factor profiling; actives raise or lower the signal. In a few lines: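 Reporter transcripts from transfected HepG2 cells are isolated after 24 h of chemical dosing, reverse-transcribed and amplified. Fragments labeled with 6-FAM are cut with HpaI and quantified by capillary electrophoresis; DMSO defines baseline.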

Assay [4] in a line: ATG_DR4_LXR_CIS: Attagene CIS-FACTORIAL HepG2 Assay for human Liver X Receptor (LXR), DR4 submotif (AID 2282929). Conditions: HepG2 Attagene DR4 cis-reporter, mRNA transcription; actives raise or lower the signal. The essentials: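 Cells were transfected with multiple reporter transcription units, exposed to chemicals for 24 hours, then lysed for RNA. Reporter mRNA induction was measured by RT-PCR with capillary electrophoresis detection and fitted in both directions relative to DMSO.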

Assay [5] deals with Aryl hydrocarbon receptor (Homo sapiens) (UniProt P35869). As to the kind of experiment: ATG_Ahr_CIS: Attagene CIS-FACTORIAL HepG2 Assay for human Aryl Hydrocarbon Receptor (Ahr) (AID 2282930). Conditions: HepG2 AhR cis-factorial reporter transcription; actives raise or lower the signal. In a few lines: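 HepG2 cells transiently transfected with cis-element-driven multiplexed reporter transcription units; endogenous transcription factor activity measured as reporter mRNA 24 h after dosing. RT-PCR, 6-FAM labelling, HpaI digestion, capillary electrophoresis; bidirectional fitting versus DMSO baseline.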

Assay [6] is described as follows: ATG_AP_1_CIS: Attagene CIS-FACTORIAL HepG2 Assay for human Activator Protein 1 (AP-1) (AID 2282931). Conditions: HepG2 Attagene cis-factorial AP-1 reporter mRNA; actives raise or lower the signal. The essentials: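 Endogenous transcription-factor activity in human HepG2 liver cells is read through a cis-promoter reporter transcript, sampled 24 h after dosing. Detection uses RT-PCR with capillary electrophoresis; values come from bidirectional fitting relative to DMSO.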

The nature of assay [7]: ATG_AP_2_CIS: Attagene CIS-FACTORIAL HepG2 Assay for human Activator Protein 2 (AP-2) (AID 2282932). Conditions: HepG2 AP-2 cis-reporter, Attagene transcription factor profiling; actives raise or lower the signal. In a few lines:
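Assay in transfected HepG2 with promoter-regulated reporters, 24 h incubation after dosing. Signal is reporter mRNA fluorescence (RT-PCR, capillary electrophoresis), analysed for both increases and decreases relative to DMSO controls.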

In assay [8] the target is Retinoic acid receptor alpha (Homo sapiens) (UniProt P10276). The assay is described as follows: ATG_DR5_RAR_CIS: Attagene CIS-FACTORIAL HepG2 Assay for human Retinoic Acid Receptor Alpha (RARE), DR5 submotif (AID 2282934). Conditions: HepG2 Attagene cis-factorial RARE DR5 reporter, mRNA; actives raise or lower the signal. In a few lines:
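HepG2 cells transiently transfected with multiplexed reporter units under cis (DR5 RARE) promoters, so endogenous transcription factor activity is measured. After 24 h compound exposure, reporter mRNA is quantified by RT-PCR with fluorescent labelling and capillary electrophoresis; bidirectional fitting versus DMSO.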

A short description of assay [9]: ATG_BRE_CIS: Attagene CIS-FACTORIAL HepG2 Assay for human Bone Morphogenetic Protein (BMP) Response Element (BRE) (AID 2282933). Conditions: HepG2 BMP response element reporter, Attagene transcription factor profiling; actives raise or lower the signal. The essentials:
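HepG2 cells transiently transfected with CIS reporter units (endogenous TF activity, BMP response element), dosed 24 h. Reporter mRNA quantified by RT-PCR, fluorescent labelling and capillary electrophoresis; bidirectional fit vs DMSO baseline.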

Assay [10] is described as follows: APR_HepG2_CellLoss_72hr: Apredica 72-hour HepG2 Assay for Cell Loss (AID 2282915). Conditions: high-content imaging. In a few lines:
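HepG2 cells were exposed for 72 hr to compounds at 0.39–200 uM (ten concentrations, duplicate) in 0.5% v/v final DMSO. Nuclei were stained with Hoechst 33342 after 3.7% formaldehyde fixation, imaged at 20x, and counted; fits bidirectional versus DMSO.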

The nature of assay [11]: APR_HepG2_P-H2AX_72hr: Apredica 72-hour HepG2 Assay for H2AX Phosphorylation (AID 2282916).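 Also: phospho-histone H2A.x immunostain intensity per cell marking DNA damage.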 Conditions: imaging, actives raise or lower the signal. In a few lines:
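Readout: phospho-H2A.x immunofluorescence (FITC secondary) plus Hoechst nuclear stain, high-content imaging at 20x, six fields/well. HepG2, 72 hr compound exposure, 0.39–200 uM, final DMSO 0.5% v/v. Gain or loss fitted relative to DMSO baseline.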

A short description of assay [12]: APR_HepG2_MitoticArrest_72hr: Apredica 72-hour HepG2 Assay for Mitotic Arrest (AID 2282918). Conditions: high-content imaging, actives raise or lower the signal. The essentials: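 Read-out is phospho-histone H3 immunofluorescence with Hoechst nuclear segmentation, imaged at 20x. Human HepG2 liver cells received ten concentrations (0.39–200 uM, final DMSO 0.5% v/v) for 72 hr before fixation. Gain or loss of signal was fitted relative to DMSO.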

Assay [13] is described as follows: APR_HepG2_P-H2AX_24hr: Apredica 24-hour HepG2 Assay for H2AX Phosphorylation (AID 2282920). Conditions: high-content imaging, actives raise or lower the signal. In a few lines: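 HepG2, 24 hr, cpd 0.39–200 uM (10 conc, duplicate), DMSO 0.5% v/v final. Fix 3.7% formaldehyde, Triton X-100 permeabilize, anti-phospho-H2A.x 1:200 + Hoechst 2 ug/mL. Imaged, bidirectional fit vs DMSO.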

Assay [14] is described as follows: APR_HepG2_StressKinase_72hr: Apredica 72-hour HepG2 Assay for Stress Kinase (AID 2282921). Conditions: HepG2 stress kinase (phospho-c-Jun) imaging, actives raise or lower the signal. In a few lines: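 Phospho-c-Jun immunofluorescence measured by high-content imaging at 20x, six fields per well; bidirectional curve fitting against DMSO as baseline. Dosing: 0.39–200 uM, 72 h, 0.5% DMSO final.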

Assay [15] can be described thus: APR_HepG2_StressKinase_24hr: Apredica 24-hour HepG2 Assay for Stress Kinase (AID 2282922). Conditions: HepG2 stress kinase (phospho-c-Jun) imaging, actives raise or lower the signal. The essentials:
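After 24 hr compound treatment (up to 200 uM, final DMSO 0.5% v/v), HepG2 cells are fixed and multiplex-labeled; phospho-c-Jun intensity is captured by high-content fluorescence imaging and analyzed relative to DMSO.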

Assay [16] in a line: APR_HepG2_p53Act_72hr: Apredica 72-hour HepG2 Assay for p53 Activation (AID 2282923).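 Also: average cellular p53 protein immunofluorescence intensity in HepG2 cells.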 Conditions: high-content imaging, actives raise or lower the signal. The essentials: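 Readout: p53 immunofluorescence quantified by automated high-content imaging at 20x, six fields per well, nuclei located via Hoechst. Dosing ran 72 hr over ten concentrations from 0.39 to 200 uM; bidirectional curve fitting against DMSO baseline.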

Assay [17] in a line: APR_HepG2_MitoMass_72hr: Apredica 72-hour HepG2 Assay for Mitochondrial Mass (AID 2282924).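 Also: MitoTracker Red CMXRos stain intensity per cell imaged as mitochondrial mass.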 Conditions: high-content imaging, actives raise or lower the signal. The essentials: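 Steps: treat HepG2 72 hr (0.39–200 uM, duplicate wells); load MitoTracker Red CMXRos, 250 nM, 30 min; fix with 3.7% formaldehyde, permeabilise with 0.5% Triton X-100; capture images, nuclei via Hoechst 33342; fit bidirectionally against DMSO.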

Assay [18] is described as follows: APR_HepG2_MicrotubuleCSK_72hr: Apredica 72-hour HepG2 Assay for Microtubule CSK Stabilty (AID 2282919). Conditions: HepG2 microtubule cytoskeleton, high-content imaging, actives raise or lower the signal. In a few lines:
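Ten-point dosing (0.39–200 uM, 0.5% DMSO) of HepG2 for 72 hr, with taxol as the cytoskeletal positive control. The cells were formaldehyde-fixed and then stained with alpha-tubulin/Cy5 and Hoechst. Imaging at 20x used a −2 um Z offset for tubulin.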

Assay [19] is described as follows: APR_HepG2_NuclearSize_72hr: Apredica 72-hour HepG2 Assay for Nuclear Size (AID 2282925). Conditions: high-content imaging, actives raise or lower the signal. In a few lines: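 Compounds (0.39–200 uM, final DMSO 0.5%) were applied to HepG2 for 72 hr. Cells were then formaldehyde-fixed, permeabilized and labelled with Hoechst 33342. Nuclear diameter was quantified from six images per well.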

Several values for one entry are separate records, joined by “and”; a condition that tells them apart may be missing. Identical values can stand only once. More than one record can exist for a structure, and the calls need not agree. Activity calls are given as the source filed them. The calls were made as follows: active = hit-call score of the fitted dose curve at least 0.9, where 1 is the maximum; inactive = score below 0.9.

Chain of CCAAT/enhancer-binding protein beta (Homo sapiens) (P17676 whole entry, looked up): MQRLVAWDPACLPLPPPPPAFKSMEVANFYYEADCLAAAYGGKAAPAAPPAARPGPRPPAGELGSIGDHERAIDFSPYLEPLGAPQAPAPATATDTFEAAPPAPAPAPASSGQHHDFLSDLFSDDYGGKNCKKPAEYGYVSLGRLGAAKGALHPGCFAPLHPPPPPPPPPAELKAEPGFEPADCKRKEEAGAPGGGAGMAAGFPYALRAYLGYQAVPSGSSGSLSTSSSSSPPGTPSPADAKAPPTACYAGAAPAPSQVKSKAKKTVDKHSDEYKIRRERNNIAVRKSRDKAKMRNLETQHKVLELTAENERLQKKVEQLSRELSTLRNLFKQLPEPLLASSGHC
Chain of Aryl hydrocarbon receptor (Homo sapiens) (P35869 whole entry, looked up): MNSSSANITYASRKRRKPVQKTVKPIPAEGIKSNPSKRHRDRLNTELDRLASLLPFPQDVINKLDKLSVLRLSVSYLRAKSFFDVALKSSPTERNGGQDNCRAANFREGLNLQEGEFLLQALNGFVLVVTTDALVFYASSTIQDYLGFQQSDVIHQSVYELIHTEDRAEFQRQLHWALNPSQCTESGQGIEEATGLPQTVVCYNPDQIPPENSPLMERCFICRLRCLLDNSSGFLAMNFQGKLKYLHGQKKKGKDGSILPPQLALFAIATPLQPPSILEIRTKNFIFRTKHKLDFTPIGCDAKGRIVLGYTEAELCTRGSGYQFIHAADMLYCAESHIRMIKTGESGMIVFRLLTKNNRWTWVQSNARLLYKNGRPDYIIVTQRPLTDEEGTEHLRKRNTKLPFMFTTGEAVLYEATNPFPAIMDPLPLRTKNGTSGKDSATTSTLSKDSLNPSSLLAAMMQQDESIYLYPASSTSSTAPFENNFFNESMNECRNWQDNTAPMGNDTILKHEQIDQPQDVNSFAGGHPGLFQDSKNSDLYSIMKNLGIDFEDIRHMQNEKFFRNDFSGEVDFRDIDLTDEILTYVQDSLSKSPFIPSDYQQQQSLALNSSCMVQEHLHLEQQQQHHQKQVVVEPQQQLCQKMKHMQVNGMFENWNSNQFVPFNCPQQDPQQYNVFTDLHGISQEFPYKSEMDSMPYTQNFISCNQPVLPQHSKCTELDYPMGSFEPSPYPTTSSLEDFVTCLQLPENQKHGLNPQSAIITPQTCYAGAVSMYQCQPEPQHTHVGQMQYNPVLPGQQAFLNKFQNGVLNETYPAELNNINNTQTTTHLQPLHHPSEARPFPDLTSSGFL
Chain of Retinoic acid receptor alpha (Homo sapiens) (P10276 whole entry, looked up): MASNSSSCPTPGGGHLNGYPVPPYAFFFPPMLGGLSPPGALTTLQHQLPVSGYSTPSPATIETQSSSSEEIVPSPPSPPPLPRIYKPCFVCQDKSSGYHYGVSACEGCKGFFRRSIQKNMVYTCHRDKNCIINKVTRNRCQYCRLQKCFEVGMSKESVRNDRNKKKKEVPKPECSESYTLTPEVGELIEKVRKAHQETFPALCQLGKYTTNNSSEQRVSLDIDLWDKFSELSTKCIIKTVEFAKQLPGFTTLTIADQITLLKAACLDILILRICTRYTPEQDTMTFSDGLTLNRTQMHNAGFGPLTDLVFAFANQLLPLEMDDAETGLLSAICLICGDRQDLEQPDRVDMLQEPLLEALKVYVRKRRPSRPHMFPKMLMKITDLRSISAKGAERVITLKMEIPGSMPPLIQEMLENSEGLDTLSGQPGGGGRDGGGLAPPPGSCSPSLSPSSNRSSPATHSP

Regarding `C[Si](C)(C)C(F)(F)C(F)(F)C(F)(F)F`, the call in [1], in assay [2], in [3], in assay [4], in [5] and in assay [6] was inactive. The outcome in assay [7] and in assay [8] was inactive.
As to `OCCC(F)(F)C(F)(F)C(F)(F)C(F)(F)F`, the call in assay [1], in [2], in assay [4], in [5], in assay [6] and in assay [7] was inactive. In addition, the compound was classed as inactive in [9] and in assay [8].
On to `CC(C)c1nnc2ccc(-c3ocnc3-c3cc(F)ccc3F)cn12`, for which the result in assay [10], in assay [11], in [12], in assay [13], in assay [14] and in assay [15] was inactive. Besides, the compound was classed as inactive in assay [16], in assay [17], in [1], in assay [2], in [4] and in assay [5]. For the same compound, the compound was classed as inactive in assay [6], in [7] and in [8].
Consider `OC(O)(C(F)C(O)(O)C(F)(F)F)C(F)(F)F`, for which the call in assay [1], in assay [5], in assay [6], in assay [9] and in [8] was inactive. Besides, the AC50 was 78.9 µM (active) and 82.9 µM (active) in assay [2]; 9 µM (active) and 6.13 µM (active) in assay [3]; 37.9 µM (active) and 4.59 µM (active) in assay [4]; 71 µM (active) and 18.9 µM (active) in assay [7]; 6.79 µM (active) in [9].
Turning to `C=CCc1cc(S(=O)(=O)c2ccc(O)c(CC=C)c2)ccc1O`, the concentration at half-maximal activity (AC50) is 73.2 µM (active) in [10]; 53.2 µM (active) in [11]; 71.3 µM (active) in assay [12]; 77.5 µM (active) in [13]; 58.5 µM (active) in assay [17]; 79.1 µM (active) in [19]. Also, the AC50 is 20.4 µM (active) in [4], 23.2 µM (active) in assay [6] and 22.1 µM (active) in assay [9]. The compound was classed as inactive in assay [18], in [14], in assay [15], in [1], in assay [2] and in [5]. Besides, the call in assay [7] and in [8] was inactive.
With `O=C(O)[C@H](O)[C@@H](O)C(=O)O`, the result in assay [10], in assay [11], in [12], in [18], in assay [13] and in assay [14] was inactive. The call in assay [15], in [17], in [19], in [1], in [2] and in assay [4] was inactive. Also, the call in assay [5], in assay [6] and in assay [7] was inactive.
